Source: PubChem
T cruzi growth-1: T. cruzi intracellular proliferation inhibitors, primary screen, cell-based, beta-gal Tulahuen parasites, NIH3T3 host, luminescence; T. cruzi beta-gal in NIH3T3, GalScreen luminescence, 90 h; inhibition, % at 8.34 µM; 5.9% of 77,000 active; AID 624255, 2012;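 active means mean inhibition above about 93%, with at least 55% of replicates each passing it, limit read from the data, passing the limit was not always enough; inconclusive means only one of those two conditions holds; inactive means neither condition holds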
Pf Dd2 inh: P. falciparum Dd2 growth inhibitors, primary screen, SYBR Green fluorescence, single dose replicates. activity change, % at 10 µM. 2.3% of 94,000 active. 72 h; hits give low values; in the data active means activity change below about -80%; inconclusive means no clear call, values can overlap the other calls
C diff growth: C. difficile growth inhibitors, primary screen, HTS; growth activity, negative = inhibition, % at 16 µg/mL (by protocol); 0.25% of 86,000 active; Clostridium difficile clinical isolate growth, OD600, 24 h; hits give low values;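 active means mean growth activity at or below -80% and every replicate also at or below -80%; inconclusive means mean at or below -80% but some replicate above -80%; inactive means mean growth activity above -80%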;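 further: 0% = DMSO wells and -100% = levofloxacin 16 µg/mL wells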
T cruzi growth-2: T. cruzi intracellular proliferation inhibitors, confirmation, cell-based, NIH3T3 host, beta-gal parasite, luminescence, cherry-pick | shares compounds with T cruzi growth-1 | T. cruzi beta-gal in NIH3T3, GalScreen luminescence, 90 h | inhibition, % at 8.35 µM | 72% of 5,600 active | AID 651739, 2012;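 active means mean replicate inhibition above about 95% and at least 55% of replicates individually reaching it, limit read from the data; inconclusive means only one of the two criteria is met; inactive means neither criterion is met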
T cruzi growth-3: inhibitors of intracellular T. cruzi replication, confirmation, NIH3T3 host cells, beta-gal parasites, cherry-pick, set 2; shares compounds with T cruzi growth-1; T. cruzi beta-gal in NIH3T3, GalScreen luminescence, 90 h; inhibition, % at 2.09 µM; 21% of 5,600 active; AID 651740, 2012;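 active means mean inhibition above about 95%, with at least 55% of replicates also reaching it, limit read from the data; inconclusive means meets just one of the two conditions; inactive means meets neither condition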;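 further: plate controls were neutral control median for no effect and positive control median for full effect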
3T3 cytotox: cytotoxicity in mouse NIH/3T3 fibroblasts, confirmation, cytotoxicity control for T. cruzi proliferation inhibitor project, cell-based, cherry-pick, single point; shares compounds with T cruzi growth-1; cytotoxicity (signal decrease), % at 8.35 µM; 14% of 5,600 active; AID 651742, 2012; NIH/3T3 viability, CellTiter-Glo ATP luminescence, 90 h;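 active means mean signal decrease across replicates above about 35% based on untreated-well scatter, with enough replicates individually passing, limit read from the data; inconclusive means no rule stated though some were filed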;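 further: 0% = median of neutral control wells and 100% = median of positive control wells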
NIH3T3 tox 2: NIH/3T3 fibroblast cytotoxicity, confirmation, cytotoxicity control, cell-based, cherry-pick, single point, set 2. shares compounds with T cruzi growth-1. NIH/3T3 viability, CellTiter-Glo ATP luminescence, 90 h. inhibition, % at 24.9 µM. 56% of 5,600 active. AID 651744, 2012;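 active means mean loss of cell viability signal at or above a set limit, and enough replicates individually reaching it; inconclusive means meets only the mean limit or only the replicate share; inactive means meets neither condition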;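 further: 0% = median of neutral control wells and 100% = median of positive control wells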
Active calls of the source: *; ? = inconclusive; . = not tested or not shown. Hits are enriched below; roughly 6.7% of the tested compounds scored in any of these assays.

SMILES	T cruzi growth-1	Pf Dd2 inh	C diff growth	T cruzi growth-2	T cruzi growth-3	3T3 cytotox	NIH3T3 tox 2
O=C(c1ccc(F)cc1)N1CC(=O)N2[C@@H](CO)[C@H](c3ccc(-c4cccnc4)cc3)[C@@H]2C1	.	12	4	.	.	.	.
CC(C)CC#Cc1ccc2c(c1)O[C@@H](CN(C)Cc1ccncc1)[C@H](C)CN([C@H](C)CO)S2(=O)=O	129*	-76	21	93	105*	61*	104*
O=C(CC1CC1)N1CC(=O)N2[C@H](CO)[C@@H](c3ccc(C#Cc4ccccc4)cc3)[C@@H]2C1	.	-50	13	.	.	.	.
C[C@@H]1CCCCO[C@H](CN(C)C(=O)Nc2cccc3ccccc23)[C@@H](C)CN([C@H](C)CO)C(=O)c2cc(NC(=O)Nc3ccc(F)cc3)ccc2O1	69	-34	-3	.	.	.	.
C[C@@H]1CCCCO[C@@H](CN(C)CC2CCCCC2)[C@@H](C)CN([C@H](C)CO)C(=O)c2cc(NC(=O)CCC(F)(F)F)ccc2O1	13	8	5	.	.	.	.
CC(=O)N1CC2(C1)[C@@H](c1ccc(-c3ccc(C#N)cc3)cc1)[C@@H](CO)N2C(C)=O	.	-29	3	.	.	.	.
C[C@H](CO)N1C[C@H](C)[C@@H](CN(C)Cc2ccc(C(=O)O)cc2)OCCCC[C@H](C)Oc2ccc(NC(=O)Nc3cccc4ccccc34)cc2C1=O	12	34	-5	.	.	.	.
COc1ccccc1NC(=O)N1CCCCN2[C@H](C1)[C@H](c1ccc(-c3ccc(C)cc3)cc1)[C@@H]2CO	113*	-48	2	111*	73	16	28*
C[C@H](CO)N1C[C@H](C)[C@@H](CN(C)Cc2ccc(C(=O)Nc3ccccc3N)cc2)Oc2ccc(NS(=O)(=O)c3ccc(F)cc3)cc2CC1=O	60	?	-1	.	.	.	.
COc1ccc(NC(=O)Nc2cccc3c2O[C@H](CN(C)Cc2ccc(Cl)c(Cl)c2)[C@@H](C)CN([C@H](C)CO)C3=O)cc1	2	-28	5	.	.	.	.
COc1ccc(-c2ccc3c(c2)O[C@@H](CN(C)CC2CCOCC2)[C@H](C)CN([C@@H](C)CO)S3(=O)=O)cc1	93*	-53	-9	100*	101*	51*	67*
C[C@@H]1CN([C@H](C)CO)C(=O)c2cc(C#CCc3ccccc3)cnc2O[C@@H]1CN(C)C(=O)C1CCCCC1	35	-34	0	.	.	.	.
OC[C@H]1[C@H](c2ccc(C#CC3(O)CCCC3)cc2)[C@@H]2CN(Cc3ccncc3)CCCCN12	6	-6	-1	.	.	.	.
C[C@@H]1CN([C@H](C)CO)C(=O)c2cc(NC(=O)Nc3ccccc3)ccc2O[C@@H]1CN(C)Cc1ccc(-c2ccccc2)cc1	65	24	8	.	.	.	.
CCC(=O)Nc1ccc2c(c1)OC[C@H](C)N(CC1CCCCC1)C[C@H](C)[C@@H](OC)CN(C)C2=O	-3	-2	2	.	.	.	.
COc1ccc(S(=O)(=O)N(C)C[C@@H]2Oc3ccc(NS(C)(=O)=O)cc3CC(=O)N([C@H](C)CO)C[C@H]2C)cc1	27	-39	5	.	.	.	.
C[C@@H]1CCCCO[C@@H](CN(C)Cc2ccc(C(F)(F)F)cc2)[C@H](C)CN([C@@H](C)CO)C(=O)c2cc(NC(=O)Nc3cccc4ccccc34)ccc2O1	123*	-26	11	111*	110*	2	8
O=C(c1ccc2c(c1)OCO2)N1CCCCN2[C@@H](CO)[C@H](c3ccc(-c4ccccc4)cc3)[C@@H]2C1	54	5	5	.	.	.	.
CCOC(=O)[C@H](Cc1c[nH]c2ccccc12)NC(=O)CN=[N+]=[N-]	.	.	-10	.	.	.	.
COc1ccc(-c2ccc([C@H]3[C@@H](C#N)N(C(=O)C4CC4)[C@@H]3CO)cc2)cc1	106*	-33	-2	61	56	-7	37*
Cc1noc(C)c1NC(=O)Nc1ccc2c(c1)C(=O)N([C@H](C)CO)C[C@@H](C)[C@@H](CN(C)S(=O)(=O)c1ccc(F)cc1)OCCCC[C@H](C)O2	4	-46	2	.	.	.	.
Cc1ccc(S(=O)(=O)N(C)C[C@@H]2OCCCC[C@H](C)Oc3ccc(NC(=O)Nc4ccccc4)cc3C(=O)N([C@H](C)CO)C[C@@H]2C)cc1	106*	?	-1	106*	72	2	0
C[C@H](CO)N1C[C@H](C)[C@H](CN(C)Cc2ccc(C(F)(F)F)cc2)Oc2c(NC(=O)Nc3ccc4c(c3)OCO4)cccc2C1=O	87	-9	5	.	.	.	.
CCCC(=O)Nc1ccc2c(c1)C(=O)N(C)[C@H]1CC[C@H](CC(=O)Nc3ccccc3)O[C@H]1CO2	23	1	3	.	.	.	.
COc1ccc(C#Cc2ccc([C@@H]3[C@H]4CN(C(=O)Nc5ccccc5F)CCCCN4[C@H]3CO)cc2)cc1	49	-64	-9	.	.	.	.
SMILES	T cruzi growth-1	Pf Dd2 inh	C diff growth	T cruzi growth-2	T cruzi growth-3	3T3 cytotox	NIH3T3 tox 2
COc1ccc(CN(C)C[C@H]2OCCCC[C@@H](C)Oc3ccc(NC(=O)C4CCCCC4)cc3C(=O)N([C@@H](C)CO)C[C@H]2C)cc1	105*	-39	.	84	47	6	76*
CCS(=O)(=O)Nc1ccc2c(c1)C(=O)N(C)[C@@H]1CC[C@@H](CC(=O)Nc3ccccc3)O[C@H]1CO2	-14	4	-2	.	.	.	.
COc1ccccc1C#Cc1ccc([C@H]2[C@H](CO)N3CCCCN(C(=O)C4CC4)C[C@@H]23)cc1	106*	-19	-2	109*	76	28	104*
C[C@H](CO)N1C[C@H](C)[C@H](CN(C)Cc2ccncc2)Oc2cc(C3=CCCCC3)ccc2S1(=O)=O	116*	-73	12	98*	84	58*	83*
COCC(=O)N1CC2(CN(Cc3ccc(OC)cc3)C2)c2c([nH]c3cc(OC)ccc23)[C@H]1CO	.	-24	-2	.	.	.	.
C[C@@H]1CN([C@H](C)CO)S(=O)(=O)c2ccc(C3=CCCCC3)cc2O[C@H]1CN(C)C(=O)C1CCOCC1	.	-37	.	.	.	.	.
c1ccc(CN2C[C@@H]3N[C@H](C2)C3c2ccc(-c3ccccc3)cc2)cc1 (stereo partly drawn)	.	21	-6	.	.	.	.
C[C@H]1CN([C@@H](C)CO)C(=O)CCCn2cc(nn2)CO[C@H]1CN(C)S(=O)(=O)c1ccc(-c2ccccc2)cc1	-27	-17	.	.	.	.	.
COCC(=O)N1CC[C@@H]2[C@H]1c1cc(-c3cccc(F)c3)ccc1N(C)[C@@H]2CO	103*	15	-4	103*	34	7	11
